Measurements as given in the supplement of paper PMC3334620.
Over roughly 33,000 sequences, “E-score (-0.5 to 0.5)” has its median near -0.0059; the highest 2% begin near 0.26. This is one part of a sample in which the highest values are shown more often than they occur.

Biological target: T1, Cin5 (UniProt P40917)
T1 sequence: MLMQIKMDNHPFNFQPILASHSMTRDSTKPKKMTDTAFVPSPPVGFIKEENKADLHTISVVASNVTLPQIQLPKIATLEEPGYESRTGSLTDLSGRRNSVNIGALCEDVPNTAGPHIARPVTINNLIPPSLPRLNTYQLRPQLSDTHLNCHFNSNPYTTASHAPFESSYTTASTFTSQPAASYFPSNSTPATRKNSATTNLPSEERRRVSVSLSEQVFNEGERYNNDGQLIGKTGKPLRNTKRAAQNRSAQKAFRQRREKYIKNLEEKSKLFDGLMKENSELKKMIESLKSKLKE
Assay: PBM E-score (8-mer binding enrichment) (E-score (-0.5 to 0.5)); higher = stronger / more preferred TF binding
Conditions: protein concentration: 100 nM; construct: GST-full length
Description: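 Universal 'all 10-mer' protein binding microarrays (Agilent AMADID 015681) probed with GST-tagged S. cerevisiae TFs (full-length or DBD) made by in vitro transcription/translation (PURExpress), about 100-200 nM. Bound TF was detected with fluorescent anti-GST. Each ungapped 8-mer (which stands for itself and its reverse complement) is scored by the PBM enrichment score (E-score), a modified Wilcoxon-Mann-Whitney statistic from -0.5 to +0.5, computed with the Universal PBM Analysis Suite. Scale: above 0.35 generally sequence-specific binding.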

Sequence	PBM E-score
CATATAGG	0.0225
ACAATCGT	-0.0859
GGTACGTA	-0.032
CTAACGAA	-0.0791
CGTGCCTA	-0.177
ACCAAACG	-0.038
CTCTGATC	-0.162
ACGTTGCT	0.188
AATATCGG	0.179
CTTATCAA	0.278
ACTATTAC	0.224
AGCTGCCG	-0.0554
CGAAATGA	0.19
ATATTGAT	0.249
CACGTTGA	-0.095
CAAGTCTA	-0.202
CTTCAAAA	0.0157
GTATCAGA	-0.0398
CTTATTTA	0.164
CAAGCTTA	0.184
ATAACATC	0.189
TAATCGCA	0.294
AGAAGGGC	-0.254
GACCGCGA	-0.129
ACATAAGG	0.194

Sequence	PBM E-score
CCTTCTTC	-0.107
GTGTAAGA	0.0309
AGACAATA	0.279
AACCAAAA	0.204
AGTTACTC	0.0474
ACCTTAGA	0.0107
ATACTTCG	0.129
ATCCAGAG	0.161
ATAATCTA	0.242
CACATAAA	0.183
CGAATGAA	0.0154
ACGTCGAT	0.105
CTAATCGA	0.202
CTACCCGA	-0.0656
CAATATCA	0.108
CAGCGCAA	0.0372
ATCTCGCG	0.266
CTTAGTAC	0.0461
AATTAGTC	0.26
CGGACGAA	0.15
GCGCGCGA	0.104
ATCCTCCC	-0.103
GGACCTAA	-0.0416
GCGTAACC	0.0286
ACAATCAG	0.134

Sequence	PBM E-score
CGGGATTC	0.0661
CTTGTTAA	-0.0283
AGCCTTAG	-0.197
ACAACATC	0.0575
CTTTAGCC	0.0446
GGATGCAA	-0.0522
AATGTTGA	-0.014
CTCCGCTA	-0.116
ATTTAATA	0.295
CAGCGTAA	0.0543
ATATTCCA	0.274
GGTGGGAC	-0.313
GCTACATA	0.0756
CGTAGATA	0.0684
CTTACATA	0.358
ATCTGAAT	0.0915
GGTTACAA	0.0628
ATTGGGGA	0.00734
ACCAGGGG	-0.265
CCAGTTAA	0.134
AGTATGTG	0.14
ACTTATCA	0.0834
AAATATGA	0.245
CGCGAATC	0.0184
TGGTAACA	-0.0163

Sequence	PBM E-score
CGACGAAG	-0.0192
GGACCAAC	-0.134
AAGTAACG	-0.0154
ATCCGCGG	0.271
GTAAATAA	0.189
TATTAATA	0.297
ATATCGCG	0.301
GGGGATTA	0.253
AGAGCTTG	-0.0623
GCTCTATA	-0.0373
CTCAGCAA	0.0669
GCATTCCA	-0.196
CGCCAAAC	-0.072
AATACCTC	0.0347
CCACCGGA	0.0953
ATAACTAA	0.141
AGATGGAA	0.167
GATGAGTA	0.152
ATTCCACA	0.266
ATAAATTG	0.272
ACGAAGAG	-0.0165
GCAACATA	0.0111
ATTACCAG	0.18
CACATGTG	-0.00999
CCTAGGTA	-0.0942

Sequence	PBM E-score
ATTAAATA	0.274
GGATTGAA	0.104
AACAATTA	0.295
CCTAATAA	0.0783
GCAATACA	0.274
GAAGTGAA	0.202
GTTATAGA	-0.0531
GACGTACC	-0.0136
ATTGAATA	0.277
ATGCTTAG	0.313
ATTAATAG	0.272
GCCGCTCC	-0.305
GGCATCTA	-0.0103
CTGCCCAC	-0.151
CCAAATTA	0.187
GGAGCTAC	-0.236
TAACCAAA	0.175
AAGTAGAG	-0.126
ACGATTAA	0.0274
ATCACATA	0.291
CATAAGGG	0.1
GTTATGAA	0.159
AGGAATCA	0.172
GAGTATAA	0.181
ATTGGGTC	0.13

Sequence	PBM E-score
GGATGGCC	-0.296
ATTTGTTC	0.307
AAATATTT	0.141
AATATTGC	0.235
CAGGAGGA	-0.315
ATTACCTG	0.113
CGTCTGAA	-0.133
CAACAGTA	0.0302
GTAATCGA	0.275
ATTACTTA	0.411
AAAGCTGA	-0.056
AATATTAT	0.343
CCCCACCC	0.153
GTTAATCA	0.239
CACCACGG	-0.325
AAAAAACA	0.284
CGCAGCGC	-0.138
CTATTAAA	0.00048
GTGGCTAA	0.181
GCGAATTA	0.266
GCTTATCA	0.285
TAACGGAA	0.322
GATTACGC	0.301
GTTATTCA	0.143
CTAATCTA	0.00395

Sequence	PBM E-score
CTACAATA	0.137
GCTATGTA	-0.0403
GCCACATA	0.064
GTGTGTCA	0.0629
GTTATACA	0.181
GAAACTAA	0.0253
TCCAGGAA	-0.0393
CTATATTA	0.325
GGTATCAC	0.0115
ATTCCACC	0.15
GAAGATTC	0.0827
GTCACGCA	0.0339
GCAATCGA	0.0191
CTTAGATC	-0.0574
ACCTAATC	0.311
ATGCTTAC	0.265
CAACGGAA	0.103
CAGTATTA	0.294
ATCCGCGC	-0.0165
CCTAACCC	-0.302
AGAAGGAC	-0.211
CAAGAACA	-0.0469
TTAATAAA	0.287
GACATAAA	0.239
GGTCCGCA	-0.0684

Sequence	PBM E-score
GAAATGTA	0.143
AGCTTCCG	-0.0682
TCTGGGCA	-0.124
CGGAAATA	0.33
AGCGCCCA	-0.243
GATTCTCC	-0.134
CTTATAAA	0.154
ATAATAAA	0.24
CAGTGCCG	-0.0996
ACCACGCG	-0.0218
GTATAAAA	0.26
GCAAAGTA	0.175
ATTACGAC	0.232
CATCGATA	0.258
TAATGACA	0.237
ACGTAAGT	0.25
ATATTGAG	0.266
CGATTACC	0.143
AATGGCAG	0.0479
AACTGGAA	0.0471
CATGTAAG	0.13
GTACCATA	-0.04
AAACATGC	0.0556
ATGATTAC	0.362
CAAACTCG	0.0562

Sequence	PBM E-score
AATGAAAC	0.169
AATGGGGA	0.0144
TTCCGGAA	0.248
ATTATGAA	0.258
TAATATCA	0.26
AGCAGTGA	0.2
GCATAAGA	0.0468
TTAAATAA	0.313
TACGATGA	0.12
CGCTTACG	0.379
CACGGAAA	0.224
CCTTCCAG	-0.127
CTTTATTA	0.0651
CTCTGGAC	0.0765
CGCGCTTA	0.297
AAGTAATG	0.184
AAACAAAA	0.137
GGCGGCAA	-0.184
CTGCTTTA	0.278
ATGCGCAT	0.332
ATAGGCCG	-0.185
AAATGGTA	0.268
AAGATTCT	-0.106
TATATTAA	0.287
ACCCTGGA	-0.243

Sequence	PBM E-score
GGTATGAA	0.126
ATAGGTCA	0.0611
GTTAGCTA	0.0147
GTTTAATA	0.143
GTCTGAAC	-0.16
GCTTGCCA	-0.131
ATCATTTA	0.226
CTGCTATA	0.117
CGTGCTGA	0.0279
AATAATAG	0.198
ATCGCTTA	0.0758
TATCGTAA	0.28
CATACGTA	0.242
GAGCGAGA	0.166
AGGTTAGC	-0.199
AAACGTAA	0.234
ATTGTGAC	0.0953
ACTCATCT	0.156
CATATAAA	0.138
AACGGGAG	-0.0138
CTTAATGA	0.0487
CTAATACA	0.161
CGGGCTAA	-0.184
TATCTCAA	0.261
AAATAAAT	0.246

Sequence	PBM E-score
AGTATAAC	-0.129
CATATTAC	0.287
GGGGCACC	-0.367
GCATCGGC	-0.125
GTATTAGA	0.234
AGCATCTA	0.00891
ATCAATTC	0.044
CTATTGAG	0.144
AACAAATG	0.0424
GCGCAGAC	-0.178
CGAGATAA	0.255
ACTCTTGC	-0.108
ATAATTTC	0.136
ATTACAAA	0.306
ATGCGCAA	0.128
CCTACCAC	-0.224
ACGTAACC	0.262
ATCTCTCA	0.216
GATATGTA	0.189
AGACAGAT	0.277
ATATTACC	0.317
GTAAAGTA	0.305
CTTACCAA	0.286
AGACGTCA	-0.00622
AAACATAA	0.199

Sequence	PBM E-score
GAGCGGTA	-0.0453
CGGGGGTC	-0.417
AAACTTGT	0.0442
TAACAATA	0.273
AAAATTAA	0.105
AGGAAATA	0.164
CCTTCGTC	-0.106
CACTGTTC	-0.108
CTAGTGTC	-0.0545
GTTACTAA	0.168
AGTTGTTG	0.0199
CGTATTAG	0.109
ACGAATTA	0.0396
CGGAACGA	0.287
ATACATAC	0.0724
CTGCTGAC	0.26
ACTTGTAC	0.00779
ACCGAAGA	0.0871
GTTACGAA	0.16
ATTATGCG	0.338
AGTAAGGG	0.0482
AACTGGGA	-0.0428
AGTATATC	0.126
AAACAATG	0.196
ATTCCGCG	0.261

Sequence	PBM E-score
GCAAGGAA	-0.0209
AATTACTA	0.212
CAATATTA	0.275
GAAGAATC	0.00251
CGTTCAAC	0.0923
ATGCACTA	-0.0624
ACAGACAA	0.28
CTTAGCTC	-0.106
GAGTGCTA	0.0563
ATTGATTC	0.128
TATATACA	0.187
CAAATGTA	0.268
AGCGGCTG	-0.125
CTTAGCTA	0.151
CCGCGCGG	0.307
GTGACTTA	0.0722
CAAGCGAA	0.187
ATTAACAA	0.274
AATTATCA	0.251
ACCAACGC	-0.0288
CGTGCGGC	-0.139
GGACTAAC	-0.232
ATAACGAC	0.238
GACCGCCA	-0.0859
ATTTCCCA	0.165

Sequence	PBM E-score
TATCCCGA	0.125
ATCTTACG	0.164
CTTACGTC	0.196
AGGCTTAT	0.152
AGGATTAT	-0.0477
GCATTAAA	0.0586
CATGGCTA	0.037
GCCTATTA	0.177
GTTCAGTA	0.0391
ATACTAAC	0.166
AAGATTAC	0.255
TACTTGCA	0.141
CTTATTCA	0.142
GAAAAATA	0.158
ATTATTCA	0.262
ATAAAAAT	0.0935
CATGCTGA	0.181
GTTATTAA	0.214
AACCTCCG	-0.183
ATTGGGTG	0.282
ACATAAAC	0.263
CGGCATGA	0.123
AAAATGGT	0.216
AGCTTACT	0.201
